This is an account of results in PubChem BioAssay (NCATS).

Inconclusive results are not listed. Calls of active or inactive are those of the source. Unless noted, calls come from the whole dose curve; as a rule, active = well fitted curve in the direction sought with a large enough effect; inconclusive = small, poorly fitted or top-dose-only effect, or another doubt; inactive = no such curve, though single readings can be large; an effect the other way counts as inactive or inconclusive.

The target in assay [1] is Ubiquitin carboxyl-terminal hydrolase 2 (Homo sapiens) (UniProt O75604). The experiment in a line: qHTS Validation Assay for Inhibitors of Ubiquitin-specific Protease USP2a Using CHOP2 as the Reporter (AID 463106). An outline of the steps: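 USP2 core (10 nM final) was preincubated with compound 30 min at RT in pH 8.0 Tris/CaCl2/beta-ME/CHAPS buffer. Ub-CHOP2 and reporter substrate (25 nM final each) were then added, with fluorescence (Ex 485/Em 531) read after 60 min. Data were normalized to NEM full inhibition and fitted to concentration-response curves.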
Ubiquitin carboxyl-terminal hydrolase 2 (Homo sapiens), sequence (O75604 whole entry, looked up): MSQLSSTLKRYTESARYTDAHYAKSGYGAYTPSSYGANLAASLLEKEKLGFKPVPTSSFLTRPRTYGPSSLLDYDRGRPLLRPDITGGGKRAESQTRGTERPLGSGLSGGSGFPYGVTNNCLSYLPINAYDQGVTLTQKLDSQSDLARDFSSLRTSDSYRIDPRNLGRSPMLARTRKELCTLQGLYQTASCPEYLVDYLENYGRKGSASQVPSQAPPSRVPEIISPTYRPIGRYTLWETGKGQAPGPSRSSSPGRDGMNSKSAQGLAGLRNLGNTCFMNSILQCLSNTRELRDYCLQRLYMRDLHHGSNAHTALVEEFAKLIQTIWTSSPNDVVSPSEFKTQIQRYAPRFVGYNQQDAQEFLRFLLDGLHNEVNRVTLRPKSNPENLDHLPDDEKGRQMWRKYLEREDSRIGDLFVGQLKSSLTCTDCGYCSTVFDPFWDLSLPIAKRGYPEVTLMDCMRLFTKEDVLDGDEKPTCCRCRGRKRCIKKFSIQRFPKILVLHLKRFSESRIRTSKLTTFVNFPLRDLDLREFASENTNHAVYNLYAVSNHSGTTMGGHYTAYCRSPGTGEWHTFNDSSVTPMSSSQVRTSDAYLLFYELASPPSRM

Assay [2] concerns the target Tumor susceptibility gene 101 protein (Homo sapiens) (UniProt Q99816). As to the kind of experiment: qHTS Validation Assay for Iinhibitors of HIV-1 Budding by Blocking the Interaction of PTAP/TSG101 (AID 485342; calls by dose curve). An outline of the steps:
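Fluorescence anisotropy measured PTAP-Tsg101 interaction. Final concentrations were 10 uM protein domain and 50 nM labeled peptide, equilibrated 20 min at room temperature.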

Assay [3] concerns the target Beta-2 adrenergic receptor (Homo sapiens) (UniProt P07550). The experiment in a line: qHTS validation assay of beta-arrestin-biased ligands of beta2-adrenergic receptor (AID 485366). An outline of the steps: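 Tango cells expressing recombinant beta2-AR and beta-arrestin with tTA-driven luciferase, in DMEM with 1% FBS. Compounds were titrated up to 46 microM for 18 hr at 37 degrees C. Luminescence was read 15 min after substrate; curves were fitted and class-assigned.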

The target in assay [4] is ATP-dependent 6-phosphofructokinase (Trypanosoma brucei brucei) (UniProt O15648). The experiment in a line: qHTS Validation Assay to Find Inhibitors of T. brucei phosphofructokinase (AID 485368). Note: potency is the fitted concentration of half-maximal effect. An outline of the steps: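 Activity was read as ADP production by luminescence (ADP-Glo) after 45 min at room temperature. The enzyme was 1.25nM PFK in 0.1M TEA pH 8.0 with 0.5 mM F6P, 0.1mM ATP and 5 mM MgCl2. Compounds were titrated up to 57 uM and % activity normalized to no-enzyme and full-enzyme controls.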

Assay [5] addresses Flap endonuclease 1 (Homo sapiens) (UniProt P39748). The experiment in a line: qHTS Validation Assay for the Inhibitors of Human Flap endonuclease 1 (FEN1) (AID 488816). Note: potency is the fitted concentration of half-maximal effect. A digest of the protocol:
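Human FEN1 (10 nM) preincubated 15 min at room temperature with compounds, then flap DNA substrate added at 50 nM final. Fluorescence read at 0 and 15 min; concentration-response fitted with four-parameter Hill equation.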

Assay [6] addresses M-phase phosphoprotein 8 (Homo sapiens) (UniProt Q99549). As to the kind of experiment: qHTS Validation Assay for Inhibitors for MPP8 Chromodomain Interactions with Methylated Histone Tails (AID 488949). Note: nearly all actives have a fitted effect of over 55% in size. Note: potency is the fitted concentration of half-maximal effect. An outline of the steps: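 Disruption of the preformed MPP8–trimethyl-H3K9 peptide complex (both 50 nM, 30 min, RT) is measured after 30 min compound exposure, using AlphaScreen proximity beads; aurintricarboxylic acid titration serves as plate control.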

The target of assay [7] is Chromobox protein homolog 1 (Homo sapiens) (UniProt P83916). As to the kind of experiment: qHTS Validation Assay for Inhibitors of HP1-beta Chromodomain Interactions with Methylated Histone Tails (AID 488953). Note: nearly all actives have a fitted effect of over 50% in size. Note: potency is the fitted concentration of half-maximal effect. An outline of the steps:
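50 nM HP1-beta + 50 nM biotin-H3(1-18)K9me3, PBS pH 7.4, 0.01% Tween-20, 30 min RT; compound added, 30 min RT; AlphaScreen beads 10 ug/mL final, 30 min dark; luminescence read.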

Assay [8] is described as follows: High Content Imaging Cell-Based qHTS for Inhibitors of the mTORC1 Signaling Pathway in MEF (Tsc2-/-, p53-/-) Cells (AID 2666).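 Note: percent of cells scored positive for phospho-rpS6 Ser235/236 immunostaining by imaging.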 Note: potency is the fitted concentration of half-maximal effect. A digest of the protocol:
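Phospho-rpS6 (Ser235/236) immunofluorescence, normalized and scored as % positive cells using rapamycin and DMSO controls, was read in empty-vector Tsc2-/-, p53-/- MEFs after 24 h compound exposure at 37 C; propidium iodide counted cells.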

Assay [9] can be described thus: Cytometry Cell-Based qHTS for Inhibitors of the mTORC1 Signaling Pathway in MEF cells (AID 2668). Note: potency is the fitted concentration of half-maximal effect. A digest of the protocol:
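Pathway inhibition in WT Tsc2-rescued Tsc2-/-, p53-/- MEFs is measured as the Alexa-488 phospho-rpS6 to propidium iodide intensity ratio after 24 hrs of compound at 37 degree Celsius. PI-stained cell number gives viability.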

In assay [10] the target is DNA polymerase III PolC-type (Bacillus subtilis (strain 168)) (UniProt P13267). As to the kind of experiment: qHTS Validation Assay for the Inhibitors of DNA Replication in Gram-Positive Bacteria (AID 485295). Note: potency is the fitted concentration of half-maximal effect. An outline of the steps: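 Primed replication of single-stranded M13Gori by a four-protein B. subtilis holoenzyme is measured at room temperature. Double-stranded product is quantified by PicoGreen fluorescence after an EDTA stop; inhibition is scaled between DMSO and EDTA controls.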
DNA polymerase III PolC-type (Bacillus subtilis (strain 168)), sequence (P13267 whole entry, looked up): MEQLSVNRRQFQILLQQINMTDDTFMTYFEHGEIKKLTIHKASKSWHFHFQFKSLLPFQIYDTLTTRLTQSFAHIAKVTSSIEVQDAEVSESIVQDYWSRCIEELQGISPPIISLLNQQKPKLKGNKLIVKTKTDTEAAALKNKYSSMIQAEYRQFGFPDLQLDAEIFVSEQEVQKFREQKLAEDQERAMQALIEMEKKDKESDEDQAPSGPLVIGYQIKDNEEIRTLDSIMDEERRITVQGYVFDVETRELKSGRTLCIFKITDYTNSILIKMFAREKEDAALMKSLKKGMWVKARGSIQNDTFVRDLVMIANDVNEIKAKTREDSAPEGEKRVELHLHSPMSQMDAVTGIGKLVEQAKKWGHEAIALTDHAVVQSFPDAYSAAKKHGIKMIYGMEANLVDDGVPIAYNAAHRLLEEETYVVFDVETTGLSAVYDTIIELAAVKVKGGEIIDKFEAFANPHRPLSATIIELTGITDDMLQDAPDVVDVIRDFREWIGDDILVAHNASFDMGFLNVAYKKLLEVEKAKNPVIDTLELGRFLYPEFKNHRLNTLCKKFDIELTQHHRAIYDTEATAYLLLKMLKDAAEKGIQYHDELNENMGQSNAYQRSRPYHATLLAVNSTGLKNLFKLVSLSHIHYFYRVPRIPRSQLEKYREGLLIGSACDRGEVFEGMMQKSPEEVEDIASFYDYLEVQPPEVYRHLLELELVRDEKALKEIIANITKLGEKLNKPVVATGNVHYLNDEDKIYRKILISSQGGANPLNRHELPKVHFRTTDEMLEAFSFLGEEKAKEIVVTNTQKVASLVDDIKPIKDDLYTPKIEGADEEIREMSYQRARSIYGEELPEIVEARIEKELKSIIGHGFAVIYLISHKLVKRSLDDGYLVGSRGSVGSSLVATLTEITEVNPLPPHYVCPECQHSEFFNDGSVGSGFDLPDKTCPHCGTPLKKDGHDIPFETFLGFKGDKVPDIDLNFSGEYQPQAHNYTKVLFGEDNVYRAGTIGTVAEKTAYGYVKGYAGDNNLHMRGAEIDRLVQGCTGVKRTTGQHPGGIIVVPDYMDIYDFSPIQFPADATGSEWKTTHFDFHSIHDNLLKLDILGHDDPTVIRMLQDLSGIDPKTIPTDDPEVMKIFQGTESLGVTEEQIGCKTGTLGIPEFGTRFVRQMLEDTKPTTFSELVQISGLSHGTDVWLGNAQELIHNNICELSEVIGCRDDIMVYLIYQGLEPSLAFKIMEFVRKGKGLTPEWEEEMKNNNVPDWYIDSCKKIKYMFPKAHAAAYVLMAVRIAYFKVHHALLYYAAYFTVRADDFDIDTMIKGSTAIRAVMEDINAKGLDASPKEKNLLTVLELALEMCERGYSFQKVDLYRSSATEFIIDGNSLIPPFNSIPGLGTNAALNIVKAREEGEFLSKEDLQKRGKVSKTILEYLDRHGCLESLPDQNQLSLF

For assay [11], the target named is Thioredoxin reductase 1, cytoplasmic (Rattus norvegicus) (UniProt O89049). As to the kind of experiment: qHTS Assay for Substrates of Mammalian Selenoprotein Thioredoxin Reductase 1 (TrxR1) (AID 488772).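 Note: NADPH fluorescence in the first read after selenite addition and not the 8 min delta; series mostly up to about 57 µM; a drop in NADPH fluorescence below the no-compound background marks a TrxR1 substrate.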 An outline of the steps: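 Quantitative HTS in Tris-HCl buffer at pH 7.5 with EDTA and Tween-20, using rat TrxR1, 400 uM NADPH and 400 uM selenite (final). A fall in initial NADPH fluorescence relative to background marked substrate behaviour.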
Thioredoxin reductase 1, cytoplasmic (Rattus norvegicus), sequence (O89049 whole entry, looked up): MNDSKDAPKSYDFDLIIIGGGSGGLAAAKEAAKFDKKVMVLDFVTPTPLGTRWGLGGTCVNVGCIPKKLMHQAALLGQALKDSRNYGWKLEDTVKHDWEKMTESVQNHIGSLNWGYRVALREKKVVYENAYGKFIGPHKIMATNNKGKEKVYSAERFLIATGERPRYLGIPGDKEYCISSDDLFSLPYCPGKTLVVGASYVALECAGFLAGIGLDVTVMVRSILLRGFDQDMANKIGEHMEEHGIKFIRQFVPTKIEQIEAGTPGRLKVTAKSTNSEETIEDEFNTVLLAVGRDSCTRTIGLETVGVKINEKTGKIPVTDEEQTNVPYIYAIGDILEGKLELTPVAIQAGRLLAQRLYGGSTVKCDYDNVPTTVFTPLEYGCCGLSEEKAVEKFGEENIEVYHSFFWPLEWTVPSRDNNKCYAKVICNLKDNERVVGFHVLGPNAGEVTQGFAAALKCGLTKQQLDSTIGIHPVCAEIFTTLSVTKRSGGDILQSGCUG

Assay [12] has the same target. The experiment in a line: qHTS Assay for Inhibitors of Mammalian Selenoprotein Thioredoxin Reductase 1 (TrxR1) (AID 488773). Note: nearly all actives have a fitted effect of over 40% in size. Note: potency is the fitted concentration of half-maximal effect. As to conditions: Potency: inhibition. An outline of the steps:
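Steps: enzyme (90 nM) plus NADPH (400 uM final), 5 min at ~22 deg C; compound added, 15 min; selenite (400 uM final) added; fluorescence followed for 8 min. Concentration-response curves derived from the normalized delta values.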

A short description of assay [13]: Validation screen for small molecules that induce DNA re-replication in MCF 10A normal breast cells (AID 463097). Note: nearly all actives have a fitted effect of over 60% in size. Note: potency is the fitted concentration of half-maximal effect. An outline of the steps:
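DNA re-replication was detected as a rise in nuclei with elevated Hoechst fluorescence after a 48 hr compound exposure of MCF 10A cells at 37 C.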

A short description of assay [14]: Quantitative high throughput screen for delayed death inhibitors of the malarial parasite plastid, 96 hour incubation (AID 488745).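 Note: luciferase-expressing P. falciparum in erythrocytes at 2% hematocrit and 0.1% parasitemia; series mostly up to about 29 µM; nearly all actives have a fitted effect of over 70% in size.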 A digest of the protocol: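 Infected erythrocytes were added to compound in Albumax-supplemented RPMI 1640 at 0.1% parasitemia and 2% hematocrit (final), incubated 96 h at 37 C under 5% CO2, then luciferase reagent was added and luminescence measured.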

Assay [15] can be described thus: Quantitative high throughput screen for delayed death inhibitors of the malarial parasite plastid, 48 hour incubation (AID 488752). Note: nearly all actives have a fitted effect of over 65% in size. A digest of the protocol: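 Readout is firefly luciferase luminescence from a reporter integrated into the parasite genome, with lower signal taken as inhibited growth. Infected red cells (0.1% parasitemia, 2% hematocrit final) are cultured with compound for one 48 h cycle at 37 C.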

The nature of assay [16]: High Content Imaging Cell-Based qHTS for Inhibitors of the mTORC1 Signaling Pathway in MEF Cells (AID 2667).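 Note: Tsc2-/- p53-/- MEFs stably re-expressing wild-type Tsc2 exposed 24 h; series mostly up to about 38 µM.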 A digest of the protocol:
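WT MEFs (Tsc2-/-, p53-/- re-expressing Tsc2), in DMEM + 10% FBS, were treated with compound for 24 h at 37 C. Cells were then fixed and stained for phospho-rpS6 Ser235/236 with propidium iodide as cell count. Values are % positive cells, with thresholds set against rapamycin-treated cells.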

Assay [17] can be described thus: qHTS Validation Assay to Find Inhibitors of Chronic Active B-Cell Receptor Signaling (AID 485345; active = well fitted curve in the direction sought with a large enough effect in the main read-out, with a control signal flat, not every such curve was filed as active). An outline of the steps:
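TMD8 ABC-DLBCL cells stably carrying doxycycline-inducible IkappaBalpha–green luciferase fusion plus unfused red luciferase; compounds 46 uM to 3 nM, 4 h at 37C with doxycycline. Corrected green/red luminescence ratio normalized to 10 uM MG-132 and basal cell wells; curves fitted.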

Assay [18] in a line: Cytometric Cell-Based qHTS for Inhibitors of the mTORC1 Signaling Pathway in MEF (Tsc2-/-, p53-/-) Cells (AID 2660).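 Note: percent of cells above a phospho-rpS6 to PI ratio cutoff in each well; series mostly up to about 38 µM.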 An outline of the steps:
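Tsc2-/-, p53-/- MEFs (empty vector) exposed to compound 24 h at 37 C, fixed, stained with Alexa-488 anti-phospho-rpS6 Ser235/236 and propidium iodide. Acumen laser scanning; phospho-S6/PI ratio thresholded against 7.5 nM rapamycin, reported as % positive cells.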

M-phase phosphoprotein 8 (Homo sapiens), sequence (Q99549 whole entry, looked up): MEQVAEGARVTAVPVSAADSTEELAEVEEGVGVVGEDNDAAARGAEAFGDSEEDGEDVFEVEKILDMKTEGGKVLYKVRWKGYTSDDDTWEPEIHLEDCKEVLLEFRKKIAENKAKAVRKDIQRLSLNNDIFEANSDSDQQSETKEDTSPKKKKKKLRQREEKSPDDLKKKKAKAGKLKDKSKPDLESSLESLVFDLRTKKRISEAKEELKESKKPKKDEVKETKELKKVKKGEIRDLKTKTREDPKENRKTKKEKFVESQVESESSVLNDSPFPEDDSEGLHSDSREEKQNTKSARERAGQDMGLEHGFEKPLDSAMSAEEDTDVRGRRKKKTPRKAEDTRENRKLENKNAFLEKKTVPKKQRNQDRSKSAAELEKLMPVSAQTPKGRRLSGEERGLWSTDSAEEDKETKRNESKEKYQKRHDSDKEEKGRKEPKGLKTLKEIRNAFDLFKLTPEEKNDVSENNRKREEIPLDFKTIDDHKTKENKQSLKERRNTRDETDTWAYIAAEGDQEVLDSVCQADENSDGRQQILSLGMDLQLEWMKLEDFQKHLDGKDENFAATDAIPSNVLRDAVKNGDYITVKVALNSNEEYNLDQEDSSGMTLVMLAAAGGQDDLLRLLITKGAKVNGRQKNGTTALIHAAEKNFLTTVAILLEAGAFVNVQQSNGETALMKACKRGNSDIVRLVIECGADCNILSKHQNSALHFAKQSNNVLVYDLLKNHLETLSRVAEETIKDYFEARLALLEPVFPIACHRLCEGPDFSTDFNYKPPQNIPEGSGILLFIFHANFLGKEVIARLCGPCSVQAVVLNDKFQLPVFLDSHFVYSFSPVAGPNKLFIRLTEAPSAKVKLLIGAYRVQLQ
Flap endonuclease 1 (Homo sapiens), sequence (P39748 whole entry, looked up): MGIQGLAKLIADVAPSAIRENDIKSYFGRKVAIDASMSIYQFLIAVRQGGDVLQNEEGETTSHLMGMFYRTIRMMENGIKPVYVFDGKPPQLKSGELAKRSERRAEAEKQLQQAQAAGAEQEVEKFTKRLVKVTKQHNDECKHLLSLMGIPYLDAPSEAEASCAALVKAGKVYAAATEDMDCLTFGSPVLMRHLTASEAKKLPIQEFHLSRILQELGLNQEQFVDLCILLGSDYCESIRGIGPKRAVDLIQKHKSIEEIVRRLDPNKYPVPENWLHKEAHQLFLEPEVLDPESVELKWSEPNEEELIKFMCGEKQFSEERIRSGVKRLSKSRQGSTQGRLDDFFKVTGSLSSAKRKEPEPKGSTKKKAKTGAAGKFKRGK
Tumor susceptibility gene 101 protein (Homo sapiens), sequence (Q99816 whole entry, looked up, the tested form may be a part): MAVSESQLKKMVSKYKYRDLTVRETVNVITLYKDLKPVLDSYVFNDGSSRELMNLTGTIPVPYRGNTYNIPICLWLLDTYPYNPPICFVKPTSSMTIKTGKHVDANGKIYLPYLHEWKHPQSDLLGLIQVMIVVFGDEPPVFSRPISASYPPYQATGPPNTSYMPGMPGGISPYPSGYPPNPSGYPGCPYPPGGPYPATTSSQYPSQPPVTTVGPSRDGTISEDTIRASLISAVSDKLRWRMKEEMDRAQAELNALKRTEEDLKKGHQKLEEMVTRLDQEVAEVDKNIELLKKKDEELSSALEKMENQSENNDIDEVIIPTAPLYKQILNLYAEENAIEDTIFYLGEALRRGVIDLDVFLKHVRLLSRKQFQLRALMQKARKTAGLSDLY
Chromobox protein homolog 1 (Homo sapiens), sequence (P83916 whole entry, looked up): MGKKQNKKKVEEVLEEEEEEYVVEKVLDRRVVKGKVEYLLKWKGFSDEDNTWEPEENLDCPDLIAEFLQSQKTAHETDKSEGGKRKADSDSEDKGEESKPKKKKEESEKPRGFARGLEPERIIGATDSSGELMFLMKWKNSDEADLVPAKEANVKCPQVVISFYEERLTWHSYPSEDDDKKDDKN
Beta-2 adrenergic receptor (Homo sapiens), sequence (P07550 whole entry, looked up): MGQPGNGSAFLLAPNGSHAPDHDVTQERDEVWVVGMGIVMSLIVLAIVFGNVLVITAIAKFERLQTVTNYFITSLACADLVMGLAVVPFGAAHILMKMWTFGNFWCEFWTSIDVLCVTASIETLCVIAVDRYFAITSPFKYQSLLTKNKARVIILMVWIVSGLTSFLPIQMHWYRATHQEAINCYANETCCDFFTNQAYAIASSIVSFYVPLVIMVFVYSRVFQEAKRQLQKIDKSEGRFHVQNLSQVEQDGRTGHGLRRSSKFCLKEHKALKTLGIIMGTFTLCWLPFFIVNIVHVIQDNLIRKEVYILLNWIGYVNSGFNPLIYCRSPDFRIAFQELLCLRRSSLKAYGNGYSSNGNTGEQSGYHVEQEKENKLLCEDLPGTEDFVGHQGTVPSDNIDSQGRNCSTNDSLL

Turning to `CC[C@@H](C)[C@H]1O[C@]2(CC[C@H]1C)C[C@@H]1C[C@@H](CC=C(C)[C@@H](O[C@H]3C[C@H](OC)[C@@H](O[C@H]4C[C@H](OC)[C@@H](O)[C@H](C)O4)[C@H](C)O3)[C@@H](C)C=CC=C3CO[C@@H]4[C@H](O)C(C)=C[C@@H](C(=O)O1)[C@]34O)O2`, the Potency result in assay [1], in assay [4], in [5], in [6] and in assay [7] was “inactive” throughout. Also, the outcome in assay [2] and in assay [3] was inactive.

Turning to `O=C1NC(=O)/C(=C/c2ccc3nccnc3c2)S1`, the Potency entry in assay [8], in assay [1], in assay [10], in assay [4], in assay [11] and in assay [12] was “inactive” in each case. Besides, the Potency entry in assay [5], in [6] and in assay [7] was “inactive” each time. In addition, in assay [9], the Potency was 16.5 µM (active). In addition, the compound was classed as inactive in assay [2] and in assay [3].

Take `O=c1[nH]c2ccccc2n1CCCN1CCN(C(c2ccccc2)c2ccccc2)CC1`: the Potency entry in assay [13], in assay [14] and in assay [15] was “inactive” throughout.

On to `CN[C@H](CC(C)C)C(=O)N[C@H]1C(=O)N[C@@H](CC(N)=O)C(=O)N[C@H]2C(=O)N[C@H]3C(=O)N[C@H](C(=O)N[C@H](C(=O)O)c4cc(O)cc(O)c4-c4cc3ccc4O)[C@H](O)c3ccc(c(Cl)c3)Oc3cc2cc(c3O[C@@H]2O[C@H](CO)[C@@H](O)[C@H](O)[C@H]2O[C@H]2C[C@](C)(N)[C@H](O)[C@H](C)O2)Oc2ccc(cc2Cl)[C@H]1O`, for which the Potency entry in [13], in [14], in assay [15] and in [6] was “inactive” in each case.

For the compound `CCCCCCCCCCCCCCCCCCNC(=O)OCC(COP(=O)([O-])OCC[n+]1ccsc1)OC` (centres undefined), the Potency result in assay [16], in [9], in assay [10], in assay [14], in assay [15] and in assay [11] was “inactive” throughout. The Potency entry in assay [12], in assay [5], in [6] and in assay [7] was “inactive” each time. The result in assay [2], in [17] and in assay [3] was inactive.

Take `NS(=O)(=O)C#Cc1ccccc1`: the Potency entry in [8], in assay [16], in [1], in assay [10], in assay [4] and in assay [11] was “inactive” in each case. For the same compound, the Potency entry in assay [5], in [6] and in [7] was “inactive” each time. Moreover, the outcome in assay [2] and in assay [3] was inactive.

In the case of `CCOC(=O)N1CCN(/[N+]([O-])=N/Oc2ccc([N+](=O)[O-])cc2[N+](=O)[O-])CC1`, the Potency is 13.1 µM (active) in [8] and 6.7 µM (active) in assay [12]. The Potency entry in [16], in assay [1], in assay [10], in assay [11], in assay [5] and in assay [6] was “inactive” in each case. The outcome in assay [2] and in assay [3] was inactive.

On to `N.N.O=C(O)C1(C(=O)O)CCC1.[Pt]`, for which the Potency result in assay [13], in assay [14] and in assay [15] was “inactive” each time. Moreover, the Potency in assay [6] was 31.6 µM (active).

For the compound `CN=c1nc(-c2ccccc2)n(-c2ccccc2)s1`, the Potency result in assay [8], in assay [16], in assay [9], in assay [1], in assay [14] and in assay [11] was “inactive” in each case. In addition, the Potency entry in assay [5] was “inactive”. The Potency was 11.2 µM (active) in [13]; 26.7 µM (active) in assay [10]; 10.7 µM (active) in assay [4]; 4.47 µM (active) in assay [6]; 12.6 µM (active) in assay [7]. Further, the compound was classed as inactive in [17] and in assay [3].

Regarding `CC(C)NC[C@@H](O)c1ccc(O)c(O)c1`, the Potency entry in [8], in assay [16], in assay [9], in [1], in assay [10] and in assay [11] was “inactive” throughout. Moreover, the Potency result in [5] and in assay [6] was “inactive” in each case. Further, the compound was called inactive in assay [2] and in [17].

Regarding `Oc1cc(O)cc(/C=C/c2ccc(O)c(O)c2)c1`, the call in [18], in assay [2] and in assay [3] was inactive. In addition, the Potency result in assay [8], in [1], in assay [10] and in [11] was “inactive” each time. The Potency in [4] is 3.79 µM (active); in assay [5] it was 0.844 µM (active); in assay [6], 39.8 µM (active); in [7], 44.7 µM (active).
